Measured values published in PubChem BioAssay AID1159580 (chemical genetic matrix, 2015).
Screen size: about 5,500 compounds; about 2,000 (36%) were called active. Another 18% or so got no clear call; they are omitted. Rule as the data show it: active = normalized growth mostly below about 0.91 (no sharp cut-off); inconclusive = no clear call, values can overlap the other calls; inactive = mostly above about 0.92. This is one part of the list.

Experiment: chemical genetic growth profiling, strain panel (AID 1159580);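 also: tested at 20 µM; growth read once vehicle control cultures reached saturation at 30 °C; 1 = growth at the plate median or of vehicle wells; lower values mean less growth of the strain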
Details: S. cerevisiae deletion strains, growth OD
[1] = locus YBL105C, strain PKC1, hits give low values
[2] = locus YBR135W, strain CKS1, hits give low values
[3] = locus YBR136W, strain MEC1, hits give low values
[4] = locus YBR160W, strain CDC28, hits give low values
[5] = locus YDL017W, strain CDC7, hits give low values
[6] = locus YDL028C, strain MPS1, hits give low values
[7] = locus YDL101C, strain DUN1, hits give low values
[8] = locus YDL108W, strain KIN28, hits give low values
[9] = locus YDL132W, strain cdc53, hits give low values
[10] = locus YDL214C, strain PRR2, hits give low values
[11] = locus YDR052C, strain DBF4, hits give low values
[12] = locus YDR054C, strain cdc34, hits give low values
[13] = locus YDR226W, strain ADK1, hits give low values
[14] = locus YDR477W, strain SNF1, hits give low values
[15] = locus YER123W, strain YCK3, hits give low values
[16] = locus YER133W, strain GLC7, hits give low values
[17] = locus YFL009W, strain cdc4, hits give low values
[18] = locus YFL029C, strain CAK1, hits give low values
[19] = locus YFR003C, strain YPI1, hits give low values
[20] = locus YFR019W, strain FAB1, hits give low values
[21] = locus YFR028C, strain CDC14, hits give low values
[22] = locus YGR040W, strain KSS1, hits give low values
[23] = locus YGR052W, strain FMP48, hits give low values
[24] = locus YGR092W, strain DBF2, hits give low values
[25] = locus YHR030C, strain SLT2, hits give low values
[26] = locus YHR079C, strain IRE1, hits give low values
[27] = locus YHR082C, strain KSP1, hits give low values
[28] = locus YHR205W, strain SCH9, hits give low values
[29] = locus YIL147C, strain SLN1, hits give low values
[30] = locus YJL095W, strain BCK1, hits give low values
[31] = locus YJL128C, strain PBS2, hits give low values
[32] = locus YJL157C, strain FAR1, hits give low values
[33] = locus YJR016C, strain ILV3, hits give low values
[34] = locus YJR066W, strain TOR1 (second series), hits give low values
[35] = locus YJR066W, strain TOR1, hits give low values
[36] = locus YKL067W, strain YNK1, hits give low values
[37] = locus YKL101W, strain HSL1, hits give low values
[38] = locus YKL193C, strain SDS22, hits give low values
[39] = locus YLR113W, strain HOG1, hits give low values
[40] = locus YLR133W, strain CKI1, hits give low values
[41] = locus YLR403W, strain SFP1, hits give low values
[42] = locus YML070W, strain DAK1, hits give low values
[43] = locus YMR001C, strain CDC5, hits give low values
[44] = locus YMR205C, strain PFK2 (second series), hits give low values
[45] = locus YNL006W, strain LST8, hits give low values
[46] = locus YNL020C, strain ARK1, hits give low values
[47] = locus YNL161W, strain CBK1, hits give low values
[48] = locus YNL183C, strain NPR1, hits give low values
[49] = locus YNL207W, strain RIO2, hits give low values
[50] = locus YNL222W, strain SSU72, hits give low values
[51] = locus YNL307C, strain MCK1 (second series), hits give low values
[52] = locus YOL078W, strain AVO1, hits give low values
[53] = locus YOL136C, strain PFK27, hits give low values
[54] = locus YOR061W, strain CKA2, hits give low values
[55] = locus YOR231W, strain MKK1, hits give low values
[56] = locus YOR329C, strain SCD5, hits give low values
[57] = locus YPL031C, strain PHO85, hits give low values
[58] = locus YPL153C, strain RAD53, hits give low values
[59] = locus YPL204W, strain HRR25, hits give low values
[60] = locus YPL209C, strain IPL1, hits give low values
[61] = locus YPL256C, strain CLN2, hits give low values
[62] = locus YPR111W, strain DBF20, hits give low values
[63] = strain NNK1, hits give low values
[64] = strain TSCII, hits give low values
[65] = locus YAL013W, strain DEP1, hits give low values
[66] = locus YBR229C, strain ROT2, hits give low values
[67] = locus YDR150W, strain NUM1, hits give low values
[68] = locus YEL061C, strain CIN8, hits give low values
[69] = locus YGR078C, strain PAC10, hits give low values
[70] = locus YGR229C, strain SMI1, hits give low values
[71] = locus YHR087W, strain rtc3, hits give low values
[72] = locus YJR043C, strain POL32, hits give low values
[73] = locus YJR075W, strain HOC1, hits give low values
[74] = locus YLR039C, strain RIC1, hits give low values
[75] = locus YLR058C, strain SHM2 (second series), hits give low values
[76] = locus YLR085C, strain ARP6, hits give low values
[77] = locus YLR262C, strain YPT6, hits give low values
[78] = locus YML094W, strain GIM5, hits give low values
[79] = locus YMR219W, strain ESC1, hits give low values
[80] = locus YMR263W, strain SAP30, hits give low values
[81] = locus YNL153C, strain GIM3, hits give low values
[82] = locus YNL298W, strain CLA4 (second series), hits give low values
[83] = locus YNL322C, strain KRE1, hits give low values
[84] = locus YNR030W, strain Alg12, hits give low values
[85] = locus YPL055C, strain LGE1, hits give low values
[86] = locus YPL241C, strain CIN2, hits give low values
[87] = locus YPR135W, strain CTF4, hits give low values
[88] = locus YCL061C, strain MRC1, hits give low values
[89] = locus YDL134C, strain PPH21, hits give low values
[90] = locus YKL190W, strain CNB1, hits give low values
[91] = locus YMR307W, strain GAS1, hits give low values

Measured: normalized growth

Nc1ccc(Sc2ccccc2)nc1Sc1ccccc1
active: [25] 0.697 | [39] 0.757 | [61] 0.85
inactive: locus YAR019C, strain CDC15, hits give low values 0.947 | [1] 0.961 | [2] 0.957 | [3] 0.957 | [4] 0.95 | [5] 0.967 | [6] 0.942 | [7] 0.963 | [8] 0.958 | [9] 0.958 | [10] 0.927 | [11] 0.976 | [12] 0.947 | [13] 0.957 | [14] 0.901 | [15] 0.918 | [16] 0.927 | [17] 0.938 | [18] 0.935 | [19] 0.961 | [20] 0.984 | [21] 0.94 | [22] 0.909 | [23] 0.956 | [24] 0.875 | [26] 0.893 | [27] 0.948 | [28] 0.878 | [29] 0.962 | [30] 0.859 | [31] 0.886 | [32] 0.935 | [33] 0.965 | [34] 0.896 | [35] 0.851 | locus YKL048C, strain ELM1, hits give low values 0.969 | [36] 0.908 | [37] 0.913 | [38] 0.955 | locus YKL203C, strain TOR2, hits give low values 1.01 | [40] 0.945 | [41] 0.922 | [42] 0.915 | [43] 0.956 | [44] 0.938 | locus YMR277W, strain FCP1, hits give low values 0.938 | [45] 0.958 | [46] 0.938 | [47] 0.968 | [48] 0.956 | [49] 0.951 | [50] 0.951 | [51] 0.915 | [52] 0.956 | [53] 0.921 | [54] 0.919 | locus YOR119C, strain RIO1, hits give low values 0.935 | [55] 0.883 | [56] 0.962 | [57] 0.906 | [58] 0.906 | [59] 0.903 | [60] 0.959 | locus YPR025C, strain CCL1, hits give low values 0.956 | locus YPR106W, strain ISR1, hits give low values 0.957 | [62] 0.926 | [63] 0.954 | [64] 0.945

CCOC(=O)c1cc(CC)sc1NC(=O)c1ccc([N+](=O)[O-])o1
inactive: [1] 0.959 | [2] 0.992 | [3] 0.999 | [4] 1 | [5] 1 | [6] 0.988 | [8] 0.998 | [9] 0.996 | [11] 1 | [12] 0.985 | [13] 0.985 | [17] 0.985 | [18] 0.929 | [19] 1 | [21] 0.991 | [24] 0.505 | [26] 0.727 | [29] 1 | [31] 0.938 | [33] 0.95 | [38] 0.98 | [43] 0.998 | [47] 0.987 | [49] 0.995 | [50] 0.993 | [52] 1 | [55] 0.756 | [56] 1 | [60] 0.979 | [62] 0.906 | [63] 0.995 | [64] 0.998
active: [10] 0.226 | [14] 0.327 | [15] 0.34 | [16] 0.347 | [20] 0.3 | [22] 0.43 | [23] 0.205 | [25] 0.281 | [27] 0.202 | [28] 0.153 | [30] 0.318 | [32] 0.372 | [34] 0.197 | [35] 0.212 | [36] 0.435 | [37] 0.451 | [39] 0.574 | [40] 0.18 | [41] 0.129 | [42] 0.471 | [44] 0.47 | [45] 0.507 | [46] 0.338 | [48] 0.175 | [51] 0.464 | [53] 0.378 | [54] 0.334 | [57] 0.169 | [58] 0.487 | [59] 0.464 | [61] 0.337

CC(C)c1ccccc1NC(=S)N1CCN(c2ncc(C(F)(F)F)cc2Cl)CC1
active: [74] 0.761 | [77] 0.736
inactive: [65] 1.02 | [66] 0.995 | [7] 0.985 | [67] 1.02 | [68] 1.01 | [69] 1.01 | [70] 0.963 | [25] 0.976 | [71] 1.02 | [72] 0.995 | [73] 0.972 | [75] 0.977 | [76] 1.1 | [78] 1.04 | [79] 0.992 | [80] 0.991 | [81] 1.02 | [82] 0.984 | [83] 0.998 | [84] 1.02 | [85] 1.13 | [86] 1.07 | [87] 1.17

FC(F)(F)c1cnc(N2CCN(C(=S)Nc3ccccc3)CC2)c(Cl)c1
inactive: [65] 0.989 | [66] 1.01 | [88] 1 | [7] 0.999 | [89] 1.01 | [67] 0.963 | [68] 0.985 | [69] 0.993 | [25] 1.05 | [71] 1.03 | [72] 0.986 | [73] 1.02 | [90] 1.01 | [74] 0.984 | [75] 1.02 | [76] 1.03 | [77] 1.02 | [78] 0.952 | [79] 1.02 | [80] 0.982 | [91] 1 | locus YNL128W, strain TEP1, hits give low values 1.01 | [81] 0.972 | [82] 0.976 | [83] 1.01 | [84] 1 | locus YOL006C, strain TOP1, hits give low values 0.894 | [85] 0.938 | [86] 0.955 | [87] 0.981

Cc1cc(C)cc(NC(=S)N2CCN(c3ncc(C(F)(F)F)cc3Cl)CC2)c1
inactive: [65] 1 | [66] 1.01 | [88] 1 | [7] 1 | [89] 0.986 | [67] 0.997 | [68] 1.01 | [69] 1 | [70] 0.976 | [25] 1.02 | [71] 1.01 | [72] 1.01 | [73] 0.996 | [90] 0.98 | [74] 1.04 | [75] 1.01 | [76] 0.99 | [77] 1.03 | [78] 1.02 | [79] 0.999 | [80] 1 | [91] 0.907 | [81] 1.01 | [82] 1.06 | [83] 0.998 | [84] 1.02 | [85] 1.03 | [86] 0.886 | [87] 1
